# Assay results taken from PubChem BioAssay (EPA / NIEHS).
# The source holds several records for some structures; these can differ, active in one and inactive in another. Active and inactive are the calls of the source. The calls were made as follows: active = hit-call score of the fitted dose curve at least 0.9, where 1 is the maximum; inactive = score below 0.9.
# Test: ATG_Oct_MLP_CIS: Attagene CIS-FACTORIAL HepG2 Assay for human Octamer-Binding Transcription Factor (Oct) (AID 2282993)
# Details: HepG2 Attagene cis-factorial Oct reporter, mRNA; actives raise or lower the signal
# Protocol: ATG_CIS is a cell-based, multiplexed-readout assay that uses HepG2, a human liver cell line, with measurements taken at 24 hours after chemical dosing in a 24-well plate.ATG_Oct_MLP_CIS is one of 52 assay component(s) measured or calculated from the ATG_CIS assay. It is designed to make measurements of mRNA induction, a form of inducible reporter, as detected with fluorescence intensity signals by Reverse transcription polymerase chain reaction (RT-PCR) and Capillary electrophoresis technology.Data from the assay component ATG_Oct_MLP_CIS was analyzed into 1 assay endpoint. This assay endpoint, ATG_Oct_MLP_CIS, was analyzed with bidirectional fitting relative to DMSO as the negative control and baseline of activity. Using a type of inducible reporter, measures of mRNA for gain or loss-of-signal activity can be used to understand the reporter gene at the transcription factor-level as they relate to the gene POU2F1. Furthermore, this assay endpoint can be referred to as a primary readout, because this assay has produced multiple assay endpoints where this one serves a reporter gene function. To generalize the intended target to other relatable targets, this assay endpoint is annotated to the dna binding intended target family, where the subfamily is POU domain protein.
# Human liver HepG2 cells are transiently transfected with multiple reporter transcription units (MRTUs) in 6-well plates using FuGene 6 reagent (Roche; 3 ml FuGene/1 mg DNA). The MRTU constructs are regulated by a cis-regulating element (promoter). […] A major difference between the CIS and TRANS system is that in CIS activities of endogenous TFs are measured, whereas the TRANS assay evaluates changes in activities of exogenous, chimeric NR-Gal4 proteins. […] At the end of 24 hour incubation, total RNA was isolated using TriZol reagent (Invitrogen). The isolated RNA is then reverse-transcribed using oligo(dT) primer and Mo-MLV reverse transcriptase (Invitrogen) with DNAse I (Ambion) treatment for 30 min. The one-tenth of the produced cDNA was amplified by PCR using Taq DNA polymerase (Invitrogen) and two reporter sequence-specific primers. The PCR products were fluorescently labeled by primer extension with 6-arboxyfluorescein (6-FAM) 5'-labeled reporter sequence-specific primer (2 min at 95 C, 20 s at 68 C and 10 min at 72 C) and these products were digested with 5U of HpaI (New England Biolabs) for 2h at 37 C. The fragments were purified using Qiaquick PCR columns (Qiagen), analyzed on an ABI 3130xL genetic analyzer (Applied Biosystems) with peak positions identified by using a set of X-rhodamine (ROX)-labeled MapMarker1000 molecular weight standards (BioVentures). The raw capillary electrophoresis data was processed using Attagraph software (Attagene).
Compound,outcome,AC50
CC(C)Cc1ccc(C(C)C(=O)O)cc1 (stereo not given),inactive,–
N#CCCNCCC#N,inactive,–
O=C(OCc1ccccc1)c1ccccc1O,inactive,–
CCCCOCCOCCOCCO,inactive,–
CCC(C)C1CCCCC1=O (stereo not given),inactive,–
OCC=Cc1ccccc1,inactive,–
CC(C)(O)CCc1ccccc1,inactive,–
CCC(=O)OCC=Cc1ccccc1,inactive,–
CCO[Si](CCC#N)(OCC)OCC,inactive,–
COc1cc(OC)c2ccc(=O)oc2c1,inactive,–
O=C(c1ccc(OCCN2CCCCC2)cc1)c1c(-c2ccc(O)cc2)sc2cc(O)ccc12,inactive,8.87 µM (active) [middle of 4 runs]
OC[C@@H](O)[C@H](O)[C@@H](O)[C@@H](O)CO,inactive,–
C[C@H](CCC(=O)O)[C@H]1CC[C@H]2[C@@H]3CC[C@@H]4C[C@H](O)CC[C@]4(C)[C@H]3CC[C@]12C,inactive,–
CC(C)N(c1ccccc1)C(C)C,inactive,–
O=C(O)c1ccccc1O,inactive,–
CC(C)CCCC(C)(C)O,inactive,–
O=S(=O)(O)c1cc(S(=O)(=O)O)c2c(N=Nc3ccccc3)c(O)ccc2c1,inactive,–
c1ccc2c(c1)-c1ccc3ccc4cccc5cc-2c1c3c45,inactive,–
CC1(C)[C@H](C=C(Cl)Cl)[C@H]1C(=O)OCc1cccc(Oc2ccccc2)c1,inactive,–
C=CCOC(=O)/C=C\C(=O)OCC=C,inactive,–

Compound,outcome,AC50
OC[C@H]1O[C@@H](O[C@H]2[C@H](O)[C@@H](O)[C@H](O)O[C@@H]2CO)[C@H](O)[C@@H](O)[C@H]1O,inactive,–
CCCCCCCCSCc1cc(C)c(O)c(CSCCCCCCCC)c1,inactive,–
O=C(O)c1ccc(C(=O)O)c(C(=O)O)c1,inactive,–
O=Cc1ccccc1O,inactive,–
CC/C=C\C#N,inactive,–
CC(O)CNCC(C)O (stereo not given),inactive,–
CC(=O)CC(C)(C)C1CCCCC1,inactive,–
CCCCCCC(O)CCOC(C)=O (stereo not given),inactive,–
CCOc1ccc(NC(C)=O)cc1,inactive,–
COC(=O)C(C)Oc1ccc(Oc2ncc(C(F)(F)F)cc2Cl)cc1 (stereo not given),inactive,–
CN(C)C,inactive,–
CC(C)C(=O)OCC=Cc1ccccc1,inactive,–
O=C(O)CS,inactive,–
CC(=O)CCc1ccc(O)cc1,inactive,–
COc1ccccc1NC(=O)CC(C)=O,inactive,–
CCCC1CCOC(C)S1 (stereo not given),inactive,–
C1CCCNCC1,inactive,–
CC(C)=CCCC(C)=CC(=O)O,inactive,–
CC1=CC[C@@H](C(C)(C)O)CC1,inactive,–
